Only some compounds are listed: those with a hit (about 4.6% of all), similar ones and a draw of the others.
TRHR enhancer: TRH receptor (human) allosteric enhancement; P34981; TRHR cells, fluo-8 calcium fluorescence, EC20 TRH enhancement; enhancement, % at 2 µM; 360,000 tested, 0.66% active; in the data active = enhancement above about 30%; note: 0% is about no effect
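Enhancer read-out: after compound pinning and an initial kinetic agonist-mode read, an EC20 of TRH (10 nM final) was injected and fluo-8 calcium signal (Ex 480/Em 530) followed at 1 s/cycle for 100 cycles in TRHR-expressing cells.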
D1 antagonist: blocks dopamine activation of the human D1 receptor; AID 504652; 360,000 tested, 3.2% active; P21728; HEK293 TREx D1 cells, calcium flux, dopamine EC80; active compounds read low; activity change, negative = inhibition, % at 10 µM; in the data active = activity change below about -30%; note: % is set by controls: 0 for no effect and ±100 for the full control effect
Target sequence (P21728 whole entry, looked up): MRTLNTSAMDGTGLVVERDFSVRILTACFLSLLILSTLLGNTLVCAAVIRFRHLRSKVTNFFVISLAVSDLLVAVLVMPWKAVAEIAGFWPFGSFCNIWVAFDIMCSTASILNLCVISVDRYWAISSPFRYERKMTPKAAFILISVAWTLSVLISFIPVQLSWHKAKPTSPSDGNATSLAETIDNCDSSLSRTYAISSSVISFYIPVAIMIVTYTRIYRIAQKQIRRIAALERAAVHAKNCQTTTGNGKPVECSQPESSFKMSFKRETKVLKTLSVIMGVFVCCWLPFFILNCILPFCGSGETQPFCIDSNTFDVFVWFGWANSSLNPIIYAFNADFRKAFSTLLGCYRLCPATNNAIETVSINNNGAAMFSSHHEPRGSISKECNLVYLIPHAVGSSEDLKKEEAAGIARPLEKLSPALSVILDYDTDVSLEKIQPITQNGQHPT
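HEK293 T-REx cells expressing inducible, force-coupled D1 receptor; no-wash Ca dye, 30–90 min RT. Cmpd → 180 s read at 1 Hz → EC80 DA → 180 s read.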
D1 PAM: human D1 dopamine receptor positive modulation; P21728; HEK293 TREx D1 cells, calcium flux, dopamine EC20 potentiation; potentiation, % at 10 µM; 360,000 tested, 0.036% active; in the data active = potentiation above about 30%; note: 0% is about no effect
D1 ag: agonists of human D1 dopamine receptor; P21728; HEK293 T-REx D1 cells, calcium flux, agonist mode; activation, % at 2 µM; 360,000 tested, 1% active; note: 0% is about no effect
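Tetracycline-induced HEK293 TREx D1 cells, force-coupled to calcium signalling, were dye-loaded with a no-wash calcium kit. Compound was pin-added after a 10 s baseline. Fluorescence was read kinetically at 1 cycle/s for 180 s, with calcium rises flagged as agonism.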
TRHR ag: activates the human TRH receptor | P34981 | TRHR cells, calcium flux fluo-8, FDSS agonist mode | activation, % at 2 µM | 360,000 tested, 0.18% active | AID 493084; note: 0% is about no effect
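Fluo-8-loaded TRHR cells; 10 s baseline, compound added, kinetic Ca2+ fluorescence read 1/s, agonist mode.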
Epigenetic derep: derepresses silenced GFP reporter in murine cells; murine LDR cells, GFP reporter derepression, 30 h; Potency, µM (top dose mostly 53.9 µM), for the others: top-dose GFP activation, hits mostly activators; 280,000 tested, 0.2% active; active = well fitted activation curve with a large enough effect; inconclusive = small, poorly fitted or top-dose-only effect; note: potency is the fitted concentration of half-maximal effect; % of control where 0% means no effect; nearly all actives have a fitted effect of over 60% in size
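In this reporter-derepression format, murine cells bearing a silenced integrated CMV-GFP locus incubate with test compound (30 h, 37 C), then are washed and imaged; fluorescent objects of 20–120 um count as induced cells.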
The depositor's hits bear a star; [ ] = remark or other dose. Cut-off read from the data, not from the text of the source, unless noted: active = activation above about 30%; inactive = the rest.

For CNC(=O)C1CCC(Cn2c(=O)c3sccc3n(CC(=O)N3CCCC(C)C3)c2=O)CC1 (centres undefined) the results were TRHR enhancer -0.7, D1 antagonist -18.1, D1 PAM -6.9, D1 ag 0.3, TRHR ag 0.1 and Epigenetic derep 0.0%.
For CCc1ccc(Nc2nc3ccccc3nc2NS(=O)(=O)c2ccccc2)cc1 the results were TRHR enhancer -1.5, D1 antagonist -48.6*, D1 PAM -4.8, D1 ag 17.1, TRHR ag 0.5 and Epigenetic derep -0.7%.
Screening Fc1ccc(-[n+]2nc(Nc3ccccc3)sc2-c2c(Cl)cccc2Cl)cc1 returned TRHR enhancer -8.7, D1 antagonist -26.8, D1 PAM -5.2, D1 ag 49.3* and TRHR ag 3.1.
`O=C(NCc1ccc2c(c1)OCO2)c1ccc2c(c1)N(Cc1cccc(Cl)c1)C(=O)c1ccccc1S2=O` (centres undefined) gave TRHR enhancer -1.3, D1 antagonist -0.9, D1 PAM 5.9, D1 ag 4.3, TRHR ag 0.3 and Epigenetic derep -1.1%.
`CC1OC(OC2C(OC3C(O[C@H]4CC[C@]5(C)C6C=C[C@]78OC[C@@]9(CC[C@@H](C)[C@H](C)C97)[C@H](O)C[C@@]8(C)[C@]6(C)CC[C@H]5C4(C)C)OC(C)C(O)C3O)OC(CO)C(O)C2O)C(O)C(O)C1O` (some centres undefined) gave TRHR enhancer -16.7, D1 antagonist 34.6, D1 PAM 16.4, D1 ag 393.9*, TRHR ag 58.9* and Epigenetic derep -1.1%.
For CC1C/C(=C/c2ccncc2)C(=O)/C(=C/c2ccncc2)C1 (centres undefined) the results were TRHR enhancer -2.1, D1 antagonist -31.5*, D1 PAM -3.2, D1 ag 5.9, TRHR ag 2.0 and Epigenetic derep inconclusive.
Screening CCSc1nc2c([nH]c3ccccc32)c(=O)n1CC returned TRHR enhancer -1.2, D1 antagonist 8.3, D1 PAM 0.8, D1 ag 2.7, TRHR ag 0.0 and Epigenetic derep 2.1%.
CCCCNC(=O)C(CC)Sc1nc2ccccc2c(=O)n1Cc1ccco1 (centres undefined) was read as TRHR enhancer -4.4, D1 antagonist 16.2, D1 PAM 5.3, D1 ag 5.8, TRHR ag -0.8 and Epigenetic derep -0.5%.
`Cc1ccccc1-c1cc2nc(C)c(C)c(=O)n2[nH]1` gave TRHR enhancer 11.0, D1 antagonist -32.6*, D1 PAM -4.2, D1 ag 4.1 and TRHR ag 0.4.
For NC(=Nc1ccc(Br)cc1)c1ccccc1 the results were TRHR enhancer -14.8, D1 antagonist -38.7*, D1 PAM -0.3, D1 ag 44.7* and TRHR ag 19.2.
C#CCOCCOCCOCCNc1nc(N2CCN(C(=O)CCCCCCCCCCNC(=O)[C@H]([C@@H](C)CC)n3cc(CCCCCN)nn3)CC2)nc(N2CCN(C(=O)CCCCCCCCCCNC(=O)[C@@H]([C@H](C)O)n3cc(C)nn3)CC2)n1 was read as TRHR enhancer 3.5, D1 antagonist 3.3, D1 PAM 55.0*, D1 ag 156.0* and TRHR ag 0.5.
For Cc1ccc(-n2nc(C(=O)Nc3ccc(F)cc3F)c3c4ccccc4n(C)c3c2=O)cc1 the results were TRHR enhancer 4.5, D1 antagonist -0.4, D1 PAM 4.8, D1 ag -0.1, TRHR ag 0.3 and Epigenetic derep -0.9%.
Cc1cc(-c2cccs2)c2c(N)c(C(=O)c3ccc4c(c3)OCO4)sc2n1 was read as TRHR enhancer -7.3, D1 antagonist 13.6, D1 PAM 6.8, D1 ag 60.7*, TRHR ag 18.4 and Epigenetic derep -1.0%.
COc1ccc(NC(=O)CSc2ccc3c(c2)OCCO3)cc1OC was read as TRHR enhancer -1.4, D1 antagonist -9.1, D1 PAM -5.1, D1 ag 13.4, TRHR ag -0.4 and Epigenetic derep -2.0%.
Screening Cc1cccc(CN2C(=O)N/C(=C/c3cc(C)n(-c4ccccn4)c3C)C2=O)c1 returned TRHR enhancer 4.5, D1 antagonist -2.7, D1 PAM 2.5, D1 ag 3.0, TRHR ag -0.2 and Epigenetic derep 7.8%.
O=C(CN1C(=O)C2(SCC(=O)N2c2cccc(Cl)c2)c2ccccc21)NC1CCCCC1 (centres undefined) was read as TRHR enhancer -4.1, D1 antagonist -3.2, D1 PAM 2.4, D1 ag 2.0, TRHR ag -0.2 and Epigenetic derep -1.3%.
Screening CCOc1ccc(-c2nc(CSCC(=O)N3CCN(c4ccc(F)cc4)CC3)c(C)o2)cc1 returned TRHR enhancer 0.3, D1 antagonist 2.7, D1 PAM -5.0, D1 ag 4.1, TRHR ag 0.0 and Epigenetic derep 1.1%.

Compound activity: PubChem, National Center for Advancing Translational Sciences (NCATS)
